Data: publication PMC13494018

B1: design_605_6ebdab39-eaab-4492-afcb-164e20c3b25e_1749_dldesign_0_cycle1_af2pred (protein)
chain: MTPEELRKAEVEALIKKASEAMGEARFYANYAKLTGDKEAAKKAAEAAKKAIEYLTAAAALSTDPAVKARAKAAAERAKKLAKEALE
B2: design_606_b60ff77f-1541-4e5f-8260-46d5e5f6b85e_842_dldesign_0_cycle1_af2pred (protein)
chain: MEEAKKKITELAEAAAAADPETAKKLLAEASRYLIDYISKNKLDSETISELVSYLKEKGKEALAQAKAKEAAA
B3: design_606_b60ff77f-1541-4e5f-8260-46d5e5f6b85e_364_dldesign_0_cycle1_af2pred (protein)
chain: AEARDKAILEKAKKETEELAKKAEELAKKGAKKEEIEKVIKEIRKVGKEYAAKASPEVAPEILTIAGDAVAEAKGAYQEAKIK
B4: design_605_6ebdab39-eaab-4492-afcb-164e20c3b25e_2239_dldesign_0_cycle1_af2pred (protein)
chain: GEKEKYAEEIKKIAKELKALGTPEGEKGAKVAERLSKQAKKTKKAEHAKGYLDIAKDIEKQAKALIAAKQ
B5: design_606_b60ff77f-1541-4e5f-8260-46d5e5f6b85e_64_dldesign_0_cycle1_af2pred (protein)
chain: GSSEEAERDSRLVSEMVRAARAGAEAAARLPPAEAARYRAELAALVAAMYDALGAGSPAAEEYVARVRALAAEIAARAAAA
B6: design_605_6ebdab39-eaab-4492-afcb-164e20c3b25e_2228_dldesign_0_cycle1_af2pred (protein)
chain: SALAERARALRAAARAEAAADPENAAAIARAGARELRALYRENRDRITPEERATISAAAADLYELAAEAEAE
B7: design_605_6ebdab39-eaab-4492-afcb-164e20c3b25e_1965_dldesign_0_cycle1_af2pred (protein)
chain: VAKSYAEAAKDYTAATEAFTTAATLGADAGVATAKAKLDPGLASIVSTTIKANDAAARAAGAKRWAKRAEKYKAAAEKAAA
B8: design_606_b60ff77f-1541-4e5f-8260-46d5e5f6b85e_118_dldesign_0_cycle1_af2pred (protein)
chain: MLEEVKEKAKELKAAKGTPEEKLKLAREARELFRRAREELSARGATPEEAEAMHELRQAAAELEAEAKRELKE
B9: design_605_6ebdab39-eaab-4492-afcb-164e20c3b25e_1837_dldesign_0_cycle1_af2pred (protein)
chain: MDKEKIKKKLYKELSEAAKKGAMAVFDVVDKAYDEGTAELAKEAAEEVAKETTPEEAKAMRAGARYLEAATA
B10: design_605_6ebdab39-eaab-4492-afcb-164e20c3b25e_2056_dldesign_0_cycle1_af2pred (protein)
chain: MKEELLKISEESHQAAAEAQFLAAKNPSVKPLAEEAKKHAKKSIEAAKEGDLEKAKEHYKKVLELKEKAKKE
B11: design_605_6ebdab39-eaab-4492-afcb-164e20c3b25e_2348_dldesign_0_cycle1_af2pred (protein)
chain: DPALEEAKKHAEELAAKLSPDLAKEFKEFADFVLANAEKVITANKDNPEKRKEAGEQAKKVISSAAEAAIKLDK
B12: design_605_6ebdab39-eaab-4492-afcb-164e20c3b25e_2390_dldesign_0_cycle1_af2pred (protein)
chain: AAEKLKEKVEKIKKEAEEKAKKAKTKEEAAKIYREGAEKIRKLATEALKKDPSVEPAVKYGSKVAAELREKAAELDVLANRE
B13: design_606_b60ff77f-1541-4e5f-8260-46d5e5f6b85e_490_dldesign_0_cycle1_af2pred (protein)
chain: MEAAKEAAKKVLELADLSAEASAEDFPEVEKKAEEALKFAEEVAKEDPEAGEKAKRTVKRILEDTRKAVEK
B14: design_605_6ebdab39-eaab-4492-afcb-164e20c3b25e_1941_dldesign_0_cycle1_af2pred (protein)
chain: AAAEEKAAEEEMKKLGEKNVEKVKKAAKKGAEEAEKAVKEAFKDFEKAAKTPASINVGQKAREEMLGIAAEARIKE
B15: design_606_b60ff77f-1541-4e5f-8260-46d5e5f6b85e_724_dldesign_0_cycle1_af2pred (protein)
chain: AAAQKAAEAAATLYENSNEAIWLAKKEGAKGAVEGKKLLEKGVAAAEAAAKEASPEDAAKLKKLAESRKERTEKAIKKALA
B16: design_605_6ebdab39-eaab-4492-afcb-164e20c3b25e_1733_dldesign_0_cycle1_af2pred (protein)
chain: AAEKGKNLAESVKLFSEQALENGKKLGAEALKEAAKRIKKRGDKAVTTIAKDPSAAPYAKEAEAITKDYIKKAEEAAKKAK
B17: design_606_b60ff77f-1541-4e5f-8260-46d5e5f6b85e_905_dldesign_0_cycle1_af2pred (protein)
chain: DNEEKKKELKEEAEKYKEELLKEKDEALKAGDFESAIFISKKAVKIKKLEEEGKKGNKEEVEKKKEEIKKEAKEALEFYKKNKE
B18: design_606_b60ff77f-1541-4e5f-8260-46d5e5f6b85e_762_dldesign_0_cycle1_af2pred (protein)
chain: SEEEKKIKELAKEMEEVGKEAAEAGKKNPEEGKKLRDIMIKLANEAVALAEKLGLEEEAKKIKEKAAELSAKAYEAIAENLA
B19: design_606_b60ff77f-1541-4e5f-8260-46d5e5f6b85e_200_dldesign_0_cycle1_af2pred (protein)
chain: EEEKLIADSAKEVDAAADKAMDAMAKNKEAAKAAKAELEALAAKFKELAEKGSPEVAKKMNLAAKTMKRFAELLKKAAS
B20: design_605_6ebdab39-eaab-4492-afcb-164e20c3b25e_2016_dldesign_0_cycle1_af2pred (protein)
chain: KAEEEAKKAVEFLLALGKEHPAGAEYAEKAAKAIENGEDIGTAMAYAWAAGQAVGDAALADKAMDKVAEAHMARK
B21: design_606_b60ff77f-1541-4e5f-8260-46d5e5f6b85e_733_dldesign_0_cycle1_af2pred (protein)
chain: DAATQKKASEAAAEAHEAAAEFTNKLKDKELKDKIKEIVREAIEKGKAATPEEALKIFTEAKKKIEDAAKKYA
B22: design_605_6ebdab39-eaab-4492-afcb-164e20c3b25e_1926_dldesign_0_cycle1_af2pred (protein)
chain: SPAEERRAKATAYAARVAKEDPEFALELIREAAKADPETATEVVKAMTEAATKAAAEVDPEKAKELKEKGEAILKEVEKA
B23: design_605_6ebdab39-eaab-4492-afcb-164e20c3b25e_2341_dldesign_0_cycle1_af2pred (protein)
chain: LTDEELKEIAKKVAEEAGEKALKLLREGKSIMEAADAADELVKTVEFLPQEYFLYAAKLAAEKVAEAGREVIEERKREEA
B24: design_606_b60ff77f-1541-4e5f-8260-46d5e5f6b85e_637_dldesign_0_cycle1_af2pred (protein)
chain: MEEEEERRRVLEIAREDAEEALAKAKAAAEKGELDGVAIGLARGNASVLDEETGKKVREAADKVEAAAKAAQAAK
B25: design_605_6ebdab39-eaab-4492-afcb-164e20c3b25e_1884_dldesign_0_cycle1_af2pred (protein)
chain: NKKKEEAAKLAKESLAKAKEIADYAVANKDTINKAEATALATEAASYAAEALGYAAFAGKEEYEKMKKEFKEIREKMKAVLDAI
B26: design_606_b60ff77f-1541-4e5f-8260-46d5e5f6b85e_411_dldesign_0_cycle1_af2pred (protein)
chain: MEEELEKEKKEAEKFLEETKKIAEEAVKRAESGEDIAGAAHELYELKSEAEYLAKTSSPEAAKLYKEAAKIAKEALEEVRKRGKERKA
B27: design_606_b60ff77f-1541-4e5f-8260-46d5e5f6b85e_580_dldesign_0_cycle1_af2pred (protein)
chain: MTEEEKKEAEKKAEEIKKLGKELAKKVLNSKDAEKEVKKAKKELREKGKKLAEAGNPEAKKIISKAVSEAYQLLNEAEWKNLK
B28: design_605_6ebdab39-eaab-4492-afcb-164e20c3b25e_2187_dldesign_0_cycle1_af2pred (protein)
chain: SAAKEEAKKEAEKLKEKVKKLKKELEENKDNKEKAKKIAKEAREVIREARELGKKYASFKEVHKELSEAAAEAAEVRAEADLYAS
B29: design_606_b60ff77f-1541-4e5f-8260-46d5e5f6b85e_898_dldesign_0_cycle1_af2pred (protein)
chain: MNITEKVAAAAQAALAALADPATAVAALSAARFTALDLVSEDIEAGEVAIEIFEKGDAGSRRVARIIRSHVEALKRN
B30: design_605_6ebdab39-eaab-4492-afcb-164e20c3b25e_2299_dldesign_0_cycle1_af2pred (protein)
chain: ELEELKKKHEAYEEYLKAIAYYEQSKLSKSLAEEAKQKAAEHINKANKLLGKEELSLEEAVKEAEKLDENASEIVKKLVETKKKIEEL
B31: design_606_b60ff77f-1541-4e5f-8260-46d5e5f6b85e_370_dldesign_0_cycle1_af2pred (protein)
chain: DLVKEASKLSGQAYEYKAAADVGVLNKEELKAGAEIAKKAAELAKKIAKETTPEEAKKYLKQAETMKKIAEYLEKKAQEL
B32: design_606_b60ff77f-1541-4e5f-8260-46d5e5f6b85e_888_dldesign_0_cycle1_af2pred (protein)
chain: EVEKLIKEVKEAGEKAAKADPDIADYIKNAVKTAEELMTKNAADLEKVKEIAEKAINTFKRIIENAEKAKELEAK
B33: design_605_6ebdab39-eaab-4492-afcb-164e20c3b25e_2465_dldesign_0_cycle1_af2pred (protein)
chain: AKKLQEAADEANKAFALLAKAAKAHPEIKEEALAAKKAALTMLEGKNAKEAAKAAKEKLKAAAQKAPEVAAEMAAAMKAVDKMLEL
B34: design_606_b60ff77f-1541-4e5f-8260-46d5e5f6b85e_600_dldesign_0_cycle1_af2pred (protein)
chain: AAAAEAKGKKINELRIEANDYAYEHEINSSNPELSKAYKEEAEKKIKEAEKIDPEGGKRIKKSFESIEEHVKKNL
B35: design_605_6ebdab39-eaab-4492-afcb-164e20c3b25e_2479_dldesign_0_cycle1_af2pred (protein)
chain: MKEASEAAAKAYEYMAEALYYGKKASEEAAKEAEKAAKEVKELLKKAREAAKEGKYEEAKKLAEEAYKLAKETYEKLKKELEKKKA
B36: design_605_6ebdab39-eaab-4492-afcb-164e20c3b25e_2126_dldesign_0_cycle1_af2pred (protein)
chain: DELEKYKKEAKEAAKEAIKEAKELGKLIGDEKWAKANQEKIKKIEEKAQKSKDAEVAKKYAEELKKAKEKLKKIKKRAKEALE
B37: design_606_b60ff77f-1541-4e5f-8260-46d5e5f6b85e_148_dldesign_0_cycle1_af2pred (protein)
chain: NPKIEGEAALTRAEGAYESAKALPPEKAAEAYRKAAEIAKKQAEEAEKAGEEAKPYAEKIRKIAKEAEKKAKELEKA
B38: design_605_6ebdab39-eaab-4492-afcb-164e20c3b25e_2478_dldesign_0_cycle1_af2pred (protein)
chain: SAAAEAARKAEAKKAADEYYAKGEEYYQKALDDPKNAKKYLQKAYSYYLLAAQAYEIAGDKEKAKEAEEKADKAAEA

target: VTCN1, Q7Z7D3
Sequence (Q7Z7D3 whole entry): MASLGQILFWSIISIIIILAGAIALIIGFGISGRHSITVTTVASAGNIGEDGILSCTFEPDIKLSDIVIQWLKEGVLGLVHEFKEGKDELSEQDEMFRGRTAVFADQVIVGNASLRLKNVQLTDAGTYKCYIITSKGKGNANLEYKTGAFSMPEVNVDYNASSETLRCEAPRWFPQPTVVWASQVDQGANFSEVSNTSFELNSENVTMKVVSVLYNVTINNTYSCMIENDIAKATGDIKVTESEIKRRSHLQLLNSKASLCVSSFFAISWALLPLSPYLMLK

Binding in a display sort, inactive:
B1 not found
B2 not found
B3 not found
B4 not found
B5 not found
B6 not found
B7 not found
B8 not found
B9 not found
B10 not found
B11 not found
B12 not found
B13 not found
B14 not found
B15 not found
B16 not found
B17 not found
B18 not found
B19 not found
B20 not found
B21 not found
B22 not found
B23 not found
B24 not found
B25 not found
B26 not found
B27 not found
B28 not found
B29 not found
B30 not found
B31 not found
B32 not found
B33 not found
B34 not found
B35 not found
B36 not found
B37 not found
B38 not found
